In PubChem BioAssay (NCI):
The panel holds about 79,000 compounds, 15% with a hit somewhere; the sample as a whole holds those more often. Rule as the data show it: active = growth inhibition above about 70%; inactive = the rest. Where a SMILES comes first, the peptide text is derived from it. The star is where a group is joined. Boc = CC(C)(C)OC(=O)*

Tests used:
[1] = NCI Yeast Anticancer Drug Screen. Data for the rad50 strain (AID 155);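 also: 0% = growth of vehicle-only cultures of the same strain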; conditions: S. cerevisiae rad50 strain growth inhibition; at 50.0 µM; stronger effect = higher value
Method in brief: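 DNA repair mutant yeast, compound exposure, growth read-out; inhibition is taken relative to vehicle.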

[2] = NCI Yeast Anticancer Drug Screen. Data for the mec2-1 strain (AID 157); conditions: S. cerevisiae mec2-1 strain, at 50.0 µM, stronger effect = higher value
Method in brief: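 Compounds were applied to mec2-1 yeast cells. Their growth was then compared with that of vehicle-treated cultures to give growth inhibition.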

[3] = NCI Yeast Anticancer Drug Screen. Data for the sgs1 mgt1 strain (AID 161);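 also: 0% = growth of cultures given vehicle only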; conditions: S. cerevisiae sgs1 mgt1 strain, at 50.0 µM, stronger effect = higher value
Method in brief: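 Percent growth inhibition was derived by comparing compound-exposed mutant yeast with vehicle-exposed cultures. The strain carries alterations in DNA damage repair.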

[4] = NCI Yeast Anticancer Drug Screen. Data for the cln2 rad14 strain (AID 165);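 also: 0% = growth equal to vehicle treated cultures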; conditions: S. cerevisiae cln2 rad14 strain, at 50.0 µM, stronger effect = higher value
Method in brief: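 Strain: cln2 rad14 yeast, altered in cell cycle control and DNA damage repair. Read-out: growth inhibition vs vehicle.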

[5] = NCI Yeast Anticancer Drug Screen. Data for the bub3 strain (AID 167); conditions: S. cerevisiae bub3 mutant strain, at 50.0 µM, stronger effect = higher value
Method in brief: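 In this screen, a yeast mutant lacking normal mitotic checkpoint function is challenged with compound. Relative growth versus vehicle gives the inhibition value.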

[6] = NCI Yeast Anticancer Drug Screen. Data for the mlh1 rad18 strain (AID 175); conditions: S. cerevisiae mlh1 rad18 strain growth inhibition; at 50.0 µM; stronger effect = higher value
Method in brief: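 A repair-deficient yeast strain is exposed to test compound, and growth is scored relative to vehicle-treated controls.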

Measured: growth inhibition

COC12OCCN(C)C1=CC(=O)C1N=NCC12 (stereo not given)
inactive: [1] 5.75% | [2] 1.35% | [3] 11.2% | [4] 8.3% | [5] -0.3% | [6] 7.55%

O=c1c2ccccc2n2c(-c3ccc(O)cc3)nnc2n1-c1ccccc1
inactive: [1] -30.3% | [2] -17.1% | [3] 4.4% | [4] 7.75% | [5] 1.5% | [6] -14.8%

S=C1CC(c2ccc(Cl)cc2)Sc2ccccc2N1 (stereo not given)
inactive: [1] -24.9% | [2] -5.6% | [3] -9.4% | [4] -0.95% | [5] -6.85% | [6] -31.4%

CCCCC(CCCC)c1ccccn1
inactive: [1] -15.1% | [2] -10.9% | [3] 8.15% | [4] -18.2% | [5] 8.85% | [6] -14.4%

CCOC(=O)C(C(=O)OC(c1ccccc1)c1ccccc1)(C(c1ccccc1)c1ccccc1)C(c1ccccc1)c1ccccc1
inactive: [1] 0.45% | [2] 18% | [3] 1.65% | [4] -9.25% | [5] -1.4% | [6] -10.8%

O=C1C(CN2CCCCC2)CCC1CN1CCCCC1 (stereo not given)
inactive: [1] 23.9% | [2] 15% | [3] 30.8% | [4] 9.95% | [5] 14.1% | [6] 51.5%

CCOC(=O)Nc1nc(-c2ccccc2)c(C)s1
inactive: [1] -23.2% | [2] -20.8% | [3] -16.8% | [4] -7.1% | [5] -44.9% | [6] -2.15%

CC(=O)Nc1ccccc1O
inactive: [1] -4.75% | [2] -15.2% | [3] -0.85% | [4] -18.3% | [5] 0.35% | [6] 14.2%

COC1=NC(NC2OCC(O)C(O)C2O)=C(NC(C)=O)CN1C (stereo not given)
inactive: [1] -46.5% | [2] -41.4% | [3] -20.1% | [4] -3.65% | [5] -31.7% | [6] -22.4%

CCN(/N=C1\CC2C=CCN(C2)C(=O)Cc2c1[nH]c1ccccc21)S(=O)(=O)c1ccc(C)cc1 (stereo not given)
inactive: [1] 30.9% | [2] 12.1% | [3] 39.2% | [4] 23.6% | [5] 20.5% | [6] 19.4%

CCc1ccc(C(C)=O)cc1
inactive: [1] 7.05% | [2] 41.5% | [3] 34.8% | [4] 3.5% | [5] -9.7% | [6] 52.6%

O=C(CC(C(=O)c1ccsc1)c1cccs1)c1ccsc1 (stereo not given)
inactive: [1] -11.2% | [2] -19.2% | [3] 18.6% | [4] 24.5% | [5] 28.9% | [6] 3%

COc1ccc(/C=N/N2CN(C(CC(N)=O)C(=O)O)P(Nc3ncccn3)N=C2N)cc1OC (stereo not given)
inactive: [1] 7.55% | [2] -3.9% | [3] 0.4% | [4] -20.9% | [5] 6.65% | [6] 8.35%

CC(=O)/C(=C/n1ccc(=O)[nH]c1=S)C(=O)Nc1ccccc1
inactive: [1] -23.1% | [2] -20.5% | [3] -18.6% | [4] 11.2% | [5] -12.7% | [6] -22.1%

CS/N=C(\c1ccccc1)N1CCOCC1
inactive: [1] -38.2% | [2] -5.7% | [3] -4.95% | [4] -21.1% | [5] 4.25% | [6] 5.2%

C1CCCN(/N=N/N2CCCCCC2)CC1
inactive: [1] -1.5% | [2] 0.4% | [3] -1.7% | [4] -19.1% | [5] 10.8% | [6] 6.65%

Cc1cc(C)c(NC(=O)Nc2cccc(F)c2)c(C)c1
inactive: [1] 20.8% | [2] 11% | [3] 13.2% | [4] 19.2% | [5] 23.4% | [6] 13.3%

C#[N+]CCOP(=O)(OCC1OC(n2cc(C)c(=O)[nH]c2=O)CC1N=[N+]=[N-])O[C@H]1CC[C@@]2(C)C(=CC[C@H]3[C@@H]4CC[C@H](C(C)CCCC(C)C)[C@@]4(C)CC[C@@H]32)C1 (stereo not given in full)
inactive: [1] -18.8% | [2] -30.1% | [3] -24.6% | [4] 3.05% | [5] -0.35% | [6] -17.4%

COC(=O)CCCCCCCCCCC1C=CCC1 (stereo not given)
inactive: [1] -3.5% | [2] -23% | [3] 11.4% | [4] 9.8% | [5] -3.45% | [6] 0.5%

CC(C)(C)c1ccc(C(=O)NCSCC(NC(=O)CCC(N)C(=O)O)C(=O)NCC(=O)O)cc1 (stereo not given)
inactive: [1] -10.4% | [2] 1% | [3] -10.7% | [4] -7.75% | [5] 0.85% | [6] 14.8%

Cc1ccc2ncccc2c1
inactive: [1] -2.75% | [2] -18.1% | [3] 1.8% | [4] -12.4% | [5] 3.9% | [6] -6.45%

CC1(C)CCC2(CO)C(=C3C=CC4C5(C)CCC(O)C(C)(CO)C5CCC4(C)C3(C)CC2O)C1 (stereo not given)
inactive: [1] 0.45% | [2] -31.8% | [3] -0.75% | [4] -3.35% | [5] -9.5% | [6] 11.4%

O=C1C=C(c2ccccc2)CC1
inactive: [1] -17.8% | [2] 2.55% | [3] -6.05% | [4] 8.4% | [5] 13.1% | [6] 0.95%

COC(=O)C(Cc1ccccc1)NC(=O)C(Cc1ccccc1)NC(=O)OC(C)(C)C (stereo not drawn) (Boc-Phe-Phe-OMe; configuration not given here)
inactive: [1] -7.05% | [2] -4.3% | [3] -18.9% | [4] -51% | [5] 0.15% | [6] -6.4%

CC12CC(c3ccccc3)C(C)(C(c3ccccc3)=C1c1ccccc1)C2(O)c1ccccc1 (stereo not given)
inactive: [1] -2.85% | [2] 0.1% | [3] 12.7% | [4] -13.3% | [5] -2.45% | [6] 13.4%

COc1ccc([N+](=O)[O-])cc1NC(=S)NC(=O)c1cccc(Br)c1
inactive: [1] -8.6% | [2] 4.2% | [3] -0.1% | [4] -63.6% | [5] 3.7% | [6] 1.55%

CC(C)(C)C(=O)[CH-]C(=O)C(F)(F)F.CC(C)(C)C(=O)[CH-]C(=O)C(F)(F)F.CC(C)(C)C(=O)[CH-]C(=O)C(F)(F)F.[Ru+3]
inactive: [1] 25.8% | [2] -4.65% | [3] 1.7% | [4] -1.35% | [5] 8.5% | [6] 24.4%

COc1ccc(CSc2nc3ccccc3nc2-c2cccs2)cc1
inactive: [1] -16.2% | [2] -39.2% | [3] -43.8% | [4] -1.35% | [5] -24.9% | [6] -54.8%

C/C(=C/c1c(C)[nH]c(=O)[nH]c1=O)C(=O)O
inactive: [1] 10.9% | [2] 13.6% | [3] -3.75% | [4] -29.8% | [5] 8.75% | [6] -3.75%

CCN=C(N)CSS(=O)(=O)O
inactive: [1] -1.9% | [2] -28.1% | [3] -32.8% | [4] -4.6% | [5] -22% | [6] -16.7%

Cc1ccccc1S(=O)(=O)Nn1cnc2ccc(S(=O)(=O)Nc3ccc(Cl)cc3)cc2c1=O
inactive: [1] 40.1% | [2] 0.25% | [3] 40.6% | [4] 6.95% | [5] 23.9% | [6] 30.1%

O=C(Nc1ccc(F)cc1)Nc1ccc(F)cc1
inactive: [1] 3.4% | [2] -10.9% | [3] -3.25% | [4] -43.7% | [5] -32.9% | [6] -16.6%

ClC1=C(Cl)C2(Cl)C3C(CC4C3C3(Cl)C(Cl)=C(Cl)C4(Cl)C3(Cl)Cl)C1(Cl)C2(Cl)Cl (stereo not given)
inactive: [1] -7.65% | [2] -7.4% | [3] -2.75% | [4] -32.1% | [5] 0.15% | [6] -9.9%

Cc1ccc(C2SCC(=O)N2c2ccc(-c3ccc(-n4c(-c5ccccc5)nc5ccccc5c4=O)cc3)cc2)cc1 (stereo not given)
inactive: [1] 14% | [2] 6% | [3] 33% | [4] -0.45% | [5] 45.8% | [6] 55.8%

Cc1ccc2c(c1)C(C)CC2(C)C (stereo not given)
inactive: [1] 1.8% | [2] -6.55% | [3] -4.6% | [4] 3.65% | [5] 8.95% | [6] 2.15%

OCC(OC/C=C/CCl)c1ccc(Cl)cc1 (stereo not given)
inactive: [1] -6.75% | [2] 8.7% | [3] 0.2% | [4] -0.15% | [5] -9.5% | [6] -15.9%

O=S1(=O)C(c2ccccc2Cl)=C(O)C(O)=C1c1ccccc1Cl
inactive: [1] -0.6% | [2] -35.4% | [3] 5.05% | [4] 6% | [5] -2.1% | [6] 11.2%

CCCCc1ccc(-n2c(C)nc3[nH]cc(C)c3c2=N)cc1
inactive: [1] -1.35% | [2] -10.9% | [3] -3.5% | [4] -1.75% | [5] -2.5% | [6] -3.75%

O=Cc1c2c(cc3c1CC1(C3)Cc3cc4c(c(C=O)c3C1)CCC4)CCC2
inactive: [1] -26.4% | [2] -40.1% | [3] -25.9% | [4] 3.7% | [5] 26.8% | [6] 1.35%

Cc1cccc(C(=O)NC(C)C)c1
inactive: [1] -7.75% | [2] -40% | [3] -5.9% | [4] 15.8% | [5] -4.95% | [6] -19.6%
